Structures are written as SMILES. Compounds without any hit were thinned out: in the full panel of roughly 79,000, 15% have a hit. Values without a mark were called inactive. The source made the active and inactive calls. Rule as the data show it: active = growth inhibition above about 70%; inactive = the rest.

Assay [1] can be described thus: NCI Yeast Anticancer Drug Screen. Data for the rad50 strain (AID 155).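 Also: 0% = growth of vehicle-only cultures of the same strain.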 To be noted: S. cerevisiae rad50 strain growth inhibition; at 50.0 µM; hits give high values. The gist of the method:
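DNA repair mutant yeast, compound exposure, growth read-out; inhibition is taken relative to vehicle.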

The nature of assay [2]: NCI Yeast Anticancer Drug Screen. Data for the mec2-1 strain (AID 157). Conditions: S. cerevisiae mec2-1 strain, at 50.0 µM, hits give high values. The gist of the method: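 Yeast mec2-1 mutant treated with compound. Readout: growth inhibition vs vehicle controls.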
Assay [3] in a line: NCI Yeast Anticancer Drug Screen. Data for the sgs1 mgt1 strain (AID 161).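 Also: 0% = growth of cultures given vehicle only.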 Conditions: S. cerevisiae sgs1 mgt1 strain, at 50.0 µM, hits give high values. The gist of the method:
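Read-out: growth inhibition vs vehicle controls. Cells: mutant yeast strain deficient in DNA damage repair.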

A short description of assay [4]: NCI Yeast Anticancer Drug Screen. Data for the cln2 rad14 strain (AID 165).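 Also: 0% = growth equal to vehicle treated cultures.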 Conditions: S. cerevisiae cln2 rad14 strain, at 50.0 µM, hits give high values. An outline of the steps:
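cln2 rad14 yeast strain; compound exposure; growth inhibition read vs vehicle controls.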

The nature of assay [5]: NCI Yeast Anticancer Drug Screen. Data for the bub3 strain (AID 167). Conditions: S. cerevisiae bub3 mutant strain, at 50.0 µM, hits give high values. An outline of the steps: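 In this screen, a yeast mutant lacking normal mitotic checkpoint function is challenged with compound. Relative growth versus vehicle gives the inhibition value.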
Assay [6] is described as follows: NCI Yeast Anticancer Drug Screen. Data for the mlh1 rad18 strain (AID 175). To be noted: S. cerevisiae mlh1 rad18 strain growth inhibition; at 50.0 µM; hits give high values. An outline of the steps: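 Yeast w/ defined DNA-repair lesions; compound exposure; growth vs vehicle controls → % inhibition.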

For the compound `C1=CC2=CC=CC3c4nc5ccc6ccccc6c5nc4C(=C1)C23` (configuration not stated), the growth inhibition in assay [1] is 11.4%; in assay [2], -9.3%; in assay [3], -0.9%; in assay [4], 4.25%; in assay [5], -2.55%; in assay [6] it was 8.75%.

In the case of `Cc1ccc2nc(CN(CCO)CCO)cc(=O)n2c1`, the growth inhibition in assay [1] is 34.4%; in assay [2], 4.95%; in assay [3] it was 40.5%; in assay [4], 4%; in assay [5] it was 26.6%; in assay [6], 28.4%.

In the case of `O=C1NC(c2ccccc2)(c2ccccc2)C(=O)N1CNc1ccccn1`, the growth inhibition is -0.4% in assay [1]; -14.8% in assay [2]; -31.8% in assay [3]; 8.95% in assay [4]; -8.3% in assay [5]; 29.6% in assay [6].

For the compound `CC1=NN(c2nc(N)nc(CSc3cc(Cl)c(C)cc3S(N)(=O)=O)n2)C(C)(C)C1`, the growth inhibition in assay [1] was -15.5%; in assay [2] it was -8.7%; in assay [3], 12.2%; in assay [4], -8.35%; in assay [5], -18.1%; in assay [6] it was -4.95%.

For the compound `Cc1ccc(NC(=O)C(=O)C(C(=O)c2ccc3ccccc3c2)C2OC(=O)c3ccccc32)c(C)c1` (configuration not stated), the growth inhibition is 45.6% in assay [1]; 26.6% in assay [2]; 32.9% in assay [3]; 11.2% in assay [4]; 34.9% in assay [5]; 62.2% in assay [6].

Regarding `COc1cccc(/C=C2\CCC(C)(CN(C)C)C2=O)c1` (configuration not stated), the growth inhibition in assay [1] is 32.9%; in assay [2] it was 9.1%; in assay [3], 38.9%; in assay [4], 29.2%; in assay [5] it was 13.2%; in assay [6], 29.9%.

With `COc1cc(-c2c(C#N)c(OC)[nH]c(=O)c2C#N)cc(OC)c1OC`, the growth inhibition in assay [1] was 3.85%; in assay [2] it was 13.3%; in assay [3], 7.55%; in assay [4], 13.4%; in assay [5], 1.85%; in assay [6], -0.45%.

For the compound `Nc1ccncn1`, the growth inhibition is -20.9% in assay [1]; -0.85% in assay [2]; -2.45% in assay [3]; -5% in assay [4]; -4.35% in assay [5]; -13.8% in assay [6].

With `NC(=O)C1=C(O)C(=O)NC1=O`, the growth inhibition in assay [1] is 1.6%; in assay [2], 1.55%; in assay [3] it was 8.9%; in assay [4], -29.8%; in assay [5], 7.05%; in assay [6], -5.1%.

Take `CC(=O)c1ccc(C(=O)O)cc1`: the growth inhibition in assay [1] was 13.7%; in assay [2], -11.6%; in assay [3], 2.45%; in assay [4], -0.15%; in assay [5] it was -4.3%; in assay [6] it was 6.15%.

For `O=Cc1ccc(-c2ccc(S(=O)(=O)O)cc2)o1`, the growth inhibition was -35.5% in assay [1]; 6.85% in assay [2]; -41.3% in assay [3]; 25.8% in assay [4]; 3.55% in assay [5]; -3.2% in assay [6].

Consider `CC(C)=CCCC(C)C1CCC2C3CC=C4CC(O)CCC4(C)C3CCC12C` (configuration not stated), for which the growth inhibition was 34.5% in assay [1]; 45% in assay [2]; 48.2% in assay [3]; 34.4% in assay [4]; 12.9% in assay [5]; 72.3% (active) in assay [6].

With `O=[N+]([O-])c1cccc(C2CC(c3ccccc3)=NN2c2ccccc2)c1` (configuration not stated), the growth inhibition in assay [1] is 2.9%; in assay [2], -2.05%; in assay [3], 0.25%; in assay [4], -9.4%; in assay [5], 10.4%; in assay [6], -7.3%.

Take `CC1Oc2c(c(=O)oc3ccccc23)[C@@]1(C)CC1C[C@H](C)C(=O)O1` (some centres not stated): the growth inhibition in assay [1] is 31.6%; in assay [2] it was 25.9%; in assay [3], 35.2%; in assay [4] it was 11.5%; in assay [5], 11.4%; in assay [6] it was 39.1%.

Turning to `Nc1nc(Cc2ccccc2)c(CCCNc2ccccc2)c(=O)[nH]1`, the growth inhibition in assay [1] is -4.95%; in assay [2] it was 5.05%; in assay [3], 6.45%; in assay [4], -74.3%; in assay [5], 1.75%; in assay [6] it was -12.8%.

For the compound `CN(C)c1ccn(C2OC(CO)C(O)C2SC(C)(C)C)c(=O)n1` (configuration not stated), the growth inhibition in assay [1] was -1.2%; in assay [2], 3.95%; in assay [3], -2.05%; in assay [4] it was 10.8%; in assay [5] it was -1.25%; in assay [6] it was 13.8%.

`C1=N/C=C\C=C/c2ccc[n+](CCCCC[n+]3ccccc3-c3ccccn3)c21`: the growth inhibition was 81.5% (active) in assay [1]; 63.5% in assay [2]; 86.8% (active) in assay [3]; 63.1% in assay [4]; 36.7% in assay [5]; 75.2% (active) in assay [6].

Regarding `CC(=O)CC(=O)N1CCCC(C)C1` (configuration not stated), the growth inhibition in assay [1] was -2.85%; in assay [2], -40.8%; in assay [3], -38.5%; in assay [4], 9.1%; in assay [5], -10.9%; in assay [6] it was 1.3%.

As to `CC(=O)OC(C)C(C)Br` (configuration not stated), the growth inhibition in assay [1] was 9.75%; in assay [2], 4.4%; in assay [3] it was -9.35%; in assay [4], -25.1%; in assay [5], -13%; in assay [6] it was 4.9%.

For the compound `Cc1cc(C)c2nc3c(c(C(O)C4CCCCN4)c2c1)CC/C3=C\c1ccc(Cl)cc1` (configuration not stated), the growth inhibition in assay [1] is -28.8%; in assay [2], -22.4%; in assay [3], 16.9%; in assay [4], -7.75%; in assay [5] it was -23.9%; in assay [6], -4.75%.

For the compound `CC1(C=O)CCCC2(C)[C@@H]1CCC13CC(CC[C@H]12)C(C(=O)O)C3` (some centres not stated), the growth inhibition in assay [1] is 28.9%; in assay [2], 30.6%; in assay [3], 22.6%; in assay [4], 14.3%; in assay [5], 26.8%; in assay [6] it was 16.7%.

As for `CC(C)(C)OC(=O)CC(NC(=O)OC(C)(C)C)C(=O)N[C@@H]1CCCC[C@H]1C(=O)OCc1ccccc1` (some centres not stated), the growth inhibition is 8.3% in assay [1]; 15.2% in assay [2]; 9.55% in assay [3]; 8.35% in assay [4]; 14.7% in assay [5]; 23.1% in assay [6].

With `Cc1ccc(C)c(NC(=O)OC/C=C/c2ccccc2)c1`, the growth inhibition is -1.2% in assay [1]; 29.2% in assay [2]; 19.9% in assay [3]; -10.9% in assay [4]; 26.7% in assay [5]; 41.2% in assay [6].

As for `CC1=Nc2c([nH]c(=S)[nH]c2=O)NC(c2c(Cl)cccc2Cl)C1` (configuration not stated), the growth inhibition in assay [1] was 3.9%; in assay [2] it was 11.6%; in assay [3], 14.2%; in assay [4], -4.5%; in assay [5], -4.5%; in assay [6], 34.6%.

On to `COc1ccc(CCCN2c3ccccc3Sc3ccccc32)cc1`, for which the growth inhibition in assay [1] is -6.1%; in assay [2], -3.35%; in assay [3], -21.2%; in assay [4] it was -23.9%; in assay [5], -19.9%; in assay [6], -5.7%.

`OCC1OC(n2cnc3c(NCc4ccccc4)ncnc32)C(O)C1O` (configuration not stated): the growth inhibition in assay [1] is -14.3%; in assay [2], -2.5%; in assay [3] it was 3.2%; in assay [4], -44.2%; in assay [5] it was 11.6%; in assay [6], 0.55%.

Take `c1ccc([Si](c2ccccc2)(c2ccccc2)c2ccc(-c3ccc([Si](c4ccccc4)(c4ccccc4)c4ccccc4)cc3)cc2)cc1`: the growth inhibition in assay [1] was 1.1%; in assay [2], -0.75%; in assay [3], -8.3%; in assay [4] it was -4.35%; in assay [5], -0.05%; in assay [6], -15.9%.

Take `CN(C)N1C(=C(C#N)C#N)C(c2ccccc2)CC1C#N` (configuration not stated): the growth inhibition was 9.55% in assay [1]; 12.9% in assay [2]; -22.8% in assay [3]; 13.2% in assay [4]; -25.8% in assay [5]; -41.5% in assay [6].

Take `Cc1ccc([N+](=O)[O-])cc1NC(=O)Cc1ccccc1`: the growth inhibition is 4.05% in assay [1]; 29.8% in assay [2]; 1.45% in assay [3]; -8% in assay [4]; 18.3% in assay [5]; 17.6% in assay [6].

In the case of `Cc1ccc(S(=O)(=O)Nc2ccccc2-c2nc3ccc([N+](=O)[O-])cc3c(=O)o2)cc1`, the growth inhibition in assay [1] was 35.6%; in assay [2], 36.2%; in assay [3], 22.1%; in assay [4] it was 1.1%; in assay [5], 11.8%; in assay [6], 45.2%.

Take `Cc1ccc(N=Nc2c(O)n(C)c(=O)n(C)c2=O)cc1C`: the growth inhibition was -8.3% in assay [1]; -5.7% in assay [2]; -17.2% in assay [3]; 3.95% in assay [4]; -18.6% in assay [5]; -12.8% in assay [6].

On to `CCOC(=O)c1c(O)csc1N`, for which the growth inhibition is 7.85% in assay [1]; 5.45% in assay [2]; 3.8% in assay [3]; -16.9% in assay [4]; -20.6% in assay [5]; 10.7% in assay [6].

Consider `Fc1cccc2c1Cc1ccccc1-2`, for which the growth inhibition in assay [1] was 5.75%; in assay [2], -8.65%; in assay [3], -21.3%; in assay [4], -58.7%; in assay [5], -1.85%; in assay [6] it was 17.3%.

With `O=C1NC(=O)C(=Nc2cccc3c(=O)[nH][nH]c(=O)c23)C(c2nc3ccccc3s2)C1=O` (configuration not stated), the growth inhibition is 20.2% in assay [1]; -9.7% in assay [2]; -12.8% in assay [3]; 8.7% in assay [4]; -3.05% in assay [5]; 4.7% in assay [6].

As for `CCOc1c(C(=O)O)cnc2ccccc12`, the growth inhibition in assay [1] was -6.2%; in assay [2], 19.5%; in assay [3], -6.2%; in assay [4] it was -38.9%; in assay [5], -19.6%; in assay [6] it was -0.75%.

As for `CCOC(OCC)C(Cl)(Cl)CCl`, the growth inhibition in assay [1] is 6.25%; in assay [2], 4.45%; in assay [3], -3.8%; in assay [4], -25.4%; in assay [5], -0.6%; in assay [6], -6.35%.

For the compound `O=C1CC2[C@@H](N3CCCC3)CCC(N1Cc1ccccc1)C2(O)O` (some centres not stated), the growth inhibition in assay [1] was -6.75%; in assay [2], -38%; in assay [3] it was 1.2%; in assay [4], -4.05%; in assay [5], -19.8%; in assay [6], 3.25%.

The values are drawn from PubChem BioAssay (NCI).
